Data on 99 molecules can be found in PubChem BioAssay AID431 (Sanford-Burnham Center for Chemical Genomics, 2006).

The whole screen tested about 63,000 compounds, of which about 1,100 (1.7%) were called active. The sample as a whole holds a higher share of actives than the screen did. Entries with a potency or affinity are not part of this list. A number with no mark means an inactive call.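 How the source made its calls: active means compounds whose percent cytotoxicity in the single-dose primary screen, scaled between solvent and toxic-drug controls, exceeds 50; inactive means the rest.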

The nature of this test: cytotoxicity in KRAS-transformed pancreatic duct cells, primary screen, cell-based, fluorescence, HTS (AID 431).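 Further: 0% = DMSO solvent wells and 100% = doxorubicin-treated wells.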 As to conditions: HPDE-C7K KRASV12 cells, Alamar Blue viability, 48 h; at 10 µM; stronger effect = higher value. On the technique in general: Alamar Blue is a resazurin reagent that responds to reducing activity.
Turning to `Cc1cc(C)c(NC(=O)CN2CCN3CCCC3C2)c(C)c1` (centres undefined), the cytotoxicity is 2.9%.

As to `COc1ccc(CC(=O)N2CCNC2=O)cc1`, the cytotoxicity is -17.1%. Consider `Cc1n[nH]c(C)c1S(=O)(=O)N1CCN(c2ccccn2)CC1`, for which the cytotoxicity is 7.4%.

With `CC(C)OC(=O)CCC1(C(=O)O)CCC(=O)NC1` (centres undefined), the cytotoxicity was -7.1%.

As for `CCn1c2ccccc2c2nnc(SCCCn3c(=O)[nH]c4ccccc43)nc21`, the cytotoxicity was 2.7%. For the molecule `CSc1ccccc1NC(=O)c1cnccn1`, the cytotoxicity was -5.1%. Regarding `Cc1sc(NC(=O)CSc2nnc(COc3ccccc3)n2C)c(C#N)c1C`, the cytotoxicity was 4.2%. As for `O=C1CCCc2nc(N3CCN(c4ccccc4)CC3)ncc21`, the figure is 20.9%; as for `Cc1ccc(S(=O)(=O)NC(=O)NC(C)(C)C)cc1`, 12.4%. Under `O=C(COc1cc(=O)n2c(n1)SCCC2)c1ccccc1` stands -1.2%; under `CC[C@@H](C)[C@H](NC(=O)C1CCN(C(=O)[C@@H](NS(=O)(=O)c2ccc(C)cc2)C(C)C)CC1)C(=O)O`, -19.2%; under `COc1cc(C(=S)N2CCCCC2)ccc1OCC(=O)N1CCCC1`, -1.9%. For `Cc1cc(CN2C(=O)c3ccccc3C2=O)no1`, the cytotoxicity is -13.3%. In the case of `CCOC(=O)Nc1ccc2c(c1)N(C(=O)CN1CCN(C)CC1)c1ccccc1S2`, the cytotoxicity was 5.6%. `c1ccc2c(c1)nc(Nc1ccc3c(c1)OCO3)c1nnnn12`: the cytotoxicity is -10.2%. Regarding `Cc1ccc2nc3sc(C(=O)N4CCOCC4)c(N)c3cc2c1`, the cytotoxicity was 5.9%. As for `O=C(Nc1ccc(S(=O)(=O)N2CCCCCC2)cc1)c1ccc(Br)o1`, the figure is 55.5% (active). On to `Cc1ccc(CCN2CC(C(=O)NCCCN3CCOCC3)CC2=O)cc1` (centres undefined), for which the cytotoxicity was 2%. Consider `O=C(CSc1nnc(-c2ccccc2)o1)n1c2c(c3ccccc31)CCCC2`, for which the cytotoxicity was 69.9% (active). As for `CCOC(=O)c1[nH]nc(C(=O)c2ccc(Br)cc2)c1O`, the cytotoxicity was 5.4%. Under `C=CCOC(=O)C1=C(C)NC(C)=C(C(=O)OCC=C)C1c1ccc(O)cc1` stands 1.1%. Take `COc1ccc(S(=O)(=O)N(C)CC(=O)NC2CCCC2)cc1Cl`: the cytotoxicity is -18%. Turning to `Cc1nnc(NC(=O)Nc2cccc(Cl)c2)s1`, the cytotoxicity was 12.5%. On to `COc1ccc(N2C(=O)C(CC(=O)Nc3ccccc3)N(Cc3ccc4c(c3)OCO4)C2=O)cc1` (centres undefined), for which the cytotoxicity is -9%. With `N#C/C(=C(/O)CN1CCOCC1)c1nc2ccccc2s1`, the cytotoxicity was 3%. `Cc1cc(Nc2ccc3ccccc3c2)n2ncnc2n1`: the cytotoxicity is -8.1%. In the case of `CCOC(=O)Cc1nnc2c(Nc3ccc(Cl)cc3)nc3nonc3n12`, the cytotoxicity was 70.2% (active). `COc1ccccc1-c1cc(C(F)(F)F)nc(S(=O)(=O)CCCC(=O)Nc2cc(C)on2)n1`: the cytotoxicity is 27.3%. As to `O=C(Nc1ccc2c(c1)OCO2)Nc1ccc(Br)cn1`, the cytotoxicity is 21.3%. In the case of `COc1cc(C(=O)Oc2c(CN3CCOCC3)cc(Cl)c3cccnc23)cc(OC)c1OC`, the cytotoxicity was 18.4%. Consider `CCC(=O)Nc1c(C#N)c2nc3ccccc3nc2n1-c1ccccc1C`, for which the cytotoxicity is 2.8%.

`CC(=O)NC1CCN(C(=O)N2CCCC2)CC1`: the cytotoxicity was 7.7%. In the case of `COc1ccc(N(CC(=O)Nc2cc(Cl)ccc2OC)S(=O)(=O)c2c(C)noc2C)cc1`, the cytotoxicity is 77.1% (active).

As for `Clc1ccccc1CNc1ncnc2nc[nH]c12`, the cytotoxicity is -10.1%. Take `O=C(c1nc2nc(-c3ccc(Cl)cc3)cc(C(F)(F)F)n2n1)N1CCOCC1`: the cytotoxicity was 3.6%.

`C=CCOc1nc2c(c(=O)n(Cc3ccc(Cl)cc3)c(=O)n2C)n1C`: the cytotoxicity is -0.2%.

Regarding `CCOC(=O)C1=C(C)C(c2ccc(OC)cc2OC)NC(=O)N1` (centres undefined), the cytotoxicity was -21.1%. Consider `O=C(NCC(F)(F)F)Nc1nnc(C(F)(F)F)s1`, for which the cytotoxicity is 12.5%. For `Cc1ccc(-c2cc(-c3ccccc3Cl)[nH]n2)c(O)c1`, the cytotoxicity is 59.5% (active). As for `O=C(Nc1nc2c(s1)CCc1ccccc1-2)c1ccco1`, the figure is 5.1%; as for `Fc1ccc(Cn2nnnc2CN2CCN(C3CCCC3)CC2)cc1`, 5.5%. Consider `COC(=O)c1[nH]c(C)c(/C(O)=C2\C(=O)C(=O)N(CCN(C)C)C2c2cc(OC)ccc2OC)c1C` (centres undefined), for which the cytotoxicity was -7.9%.

Turning to `COc1cc2c(=O)n(Cc3ccco3)c(=O)n(CC(=O)c3ccc(Br)cc3)c2cc1OC`, the cytotoxicity was 80.3% (active). Regarding `COc1ccccc1NC(=O)CC1Nc2ccccc2NC1=O` (centres undefined), the cytotoxicity is -4.5%. Take `CCOC(=O)CSC1=C(C#N)C(c2ccccc2C)C2=C(CCCC2=O)N1` (centres undefined): the cytotoxicity was 0.9%.

With `CC(C)CC(=O)Nc1ccc(-c2cn3ccsc3n2)cc1`, the cytotoxicity is 56.7% (active). As for `CCc1nnc(NC(=O)c2c(O)c3cccc4c3n(c2=O)CC4)s1`, the cytotoxicity was 50% (active). On to `O=S(=O)(c1ccc2ccccc2c1)N1CCCCC1`, for which the cytotoxicity was 5.8%.

Turning to `CCN1CCCC1CNCc1ccc(Cl)cc1Cl` (centres undefined), the cytotoxicity was 12.8%. On to `CCOC(=O)N1CCN(C(=O)CSc2nnc(-c3cccs3)o2)CC1`, for which the cytotoxicity was 4.2%. Regarding `COc1ccc(N2CCN(Cc3cc(=O)oc4ccc(Cl)cc34)CC2)cc1`, the cytotoxicity is -1.6%.

Turning to `Cc1cccn2c(=O)c3cc(C(=O)NCCN4CCOCC4)c(=N)n(CCc4ccccc4)c3nc12`, the cytotoxicity was 10.9%. For `Cn1c(-c2ccccc2)cnc1SCC(=O)NCc1ccco1`, the cytotoxicity was -16.1%.

Regarding `O=C(OCCCc1ccncc1)c1ccc(S(=O)(=O)N2CCOCC2)cc1`, the cytotoxicity is -10.8%. With `COc1cc(C)c(C(C)C)cc1S(=O)(=O)N1CCN(C)CC1`, the cytotoxicity is -21.8%. Regarding `COc1cc(-c2nc3cnccn3c2Nc2ccccc2)ccc1O`, the cytotoxicity was 16.3%. `Cn1c(COc2ccccc2)nnc1SCC(=O)Nc1ccc2c(c1)OCO2`: the cytotoxicity was 9.4%. On to `O=C(c1ccccc1)c1ccc(OCC(O)CN2CCOCC2)cc1` (centres undefined), for which the cytotoxicity is 10.8%. Take `O=C(Nc1ccc2c(c1)OCO2)c1ccc(Br)c(S(=O)(=O)N2CCCC2)c1`: the cytotoxicity is 14.5%. On to `O=C(NCCCN=C1NS(=O)(=O)c2ccccc21)c1ccc(S(=O)(=O)N2CCCCC2)cc1`, for which the cytotoxicity was -14.3%. Under `CCc1nnc(NC(=O)CSc2nnc(COc3ccccc3)n2-c2ccc(C)cc2)s1` stands 2.3%.

Take `Cc1ccc(C)c(OCC(=O)Nc2nonc2NC(=O)COc2cc(C)ccc2C)c1`: the cytotoxicity was 74.3% (active). Under `CC(C)OCCCN1C(=O)c2[nH]nc(-c3ccccc3O)c2C1c1cccc(Cl)c1` (centres undefined) stands -4.9%.

Take `O=C(CSc1nc(-c2ccco2)cc(C(F)(F)F)n1)Nc1cccnc1`: the cytotoxicity was -0.8%.

As for `CCOc1ccccc1NC(=O)CN(c1cc(C)cc(C)c1)S(=O)(=O)c1c(C)noc1C`, the cytotoxicity was -9.2%.

Consider `NS(=O)(=O)c1ccc(S(=O)(=O)NCCc2ccccc2)cc1`, for which the cytotoxicity was -1.8%. As to `CCOC(=O)C1CCCN(c2c(NCc3ccco3)c(=O)c2=O)C1` (centres undefined), the cytotoxicity was 2.5%. Turning to `Cc1cc(O)c(-c2n[nH]c3c2C(c2cccc(O)c2)N(Cc2cccnc2)C3=O)cc1Cl` (centres undefined), the cytotoxicity is 9.3%. Under `CCCC(=O)NC(c1ccco1)c1cc(Cl)c2cccnc2c1O` (centres undefined) stands 59.2% (active). Under `COc1cc(CC(=O)Oc2ccc3c(c2)OCO3)cc(OC)c1OC` stands 27.3%.

As to `Cc1nc(Nc2ccncc2)c2oc3ccccc3c2n1`, the cytotoxicity was -14.9%. For `Cn1nnnc1Sc1nc(-c2cccnc2)nc2ccccc12`, the cytotoxicity was 109% (active). Regarding `O=C(O)CCc1cc(I)c(Oc2ccc(O)c(I)c2)c(I)c1`, the cytotoxicity is 81.2% (active). `Nc1ccc(CCS(N)(=O)=O)cc1`: the cytotoxicity was 12.4%.

As for `CCn1c2ccccc2c2cc(C3C(C#N)=C(C)NC(C)=C3C#N)ccc21`, the cytotoxicity was 7.6%.

For the molecule `O=C(Nc1ccc(O)cc1)c1ccc(C(=O)c2ccccc2)o1`, the cytotoxicity is -1.3%.

Turning to `Cn1nccc1/C=C(/C#N)S(=O)(=O)c1ccccc1`, the cytotoxicity is -21.9%. As to `O=C(CCN1Cc2ccccc2C1)c1ccc2c(c1)OCCO2`, the cytotoxicity is -11.8%.

`COc1ccc(Cl)c(S(=O)(=O)N2CCCC2)c1`: the cytotoxicity is -3.5%. Consider `Cn1c(C(=O)N2CCN(c3ncccn3)CC2)cc2c(=O)n(C)c3ccccc3c21`, for which the cytotoxicity is 17.4%. On to `CCSc1nnc(NC(=O)c2ccc(C)o2)s1`, for which the cytotoxicity was -3.8%.

In the case of `O=C1C(C=Nc2ccccc2O)=C(O)c2ccccc21`, the cytotoxicity is 13.8%. In the case of `O=C(NC1CCCCCC1)c1c(O)c2ccccc2[nH]c1=O`, the cytotoxicity is -13.7%. `COc1nc(Nc2cccc(C(F)(F)F)c2)nc(OC)n1`: the cytotoxicity was 4.6%.

Regarding `CCC(C)Nc1nc(-c2cccc(OC)c2O)nc2ccccc12` (centres undefined), the cytotoxicity is 114% (active). Consider `O=C(Nc1cccnc1)c1ccc(Cl)c(S(=O)(=O)N2CCCCCC2)c1`, for which the cytotoxicity is -5.1%. Consider `Cc1ccc(CN(Cc2cccnc2)C(=O)CN2C(=O)COc3ccccc32)o1`, for which the cytotoxicity was -12.5%. As for `CCOC(=O)C1C(C)N=C2SCC(=O)N2C1c1cccc(Br)c1` (centres undefined), the figure is -13%; as for `C=C(c1ccc(O)cc1)c1ccc(O)cc1`, 12.5%.

`CCc1nc2ccccc2c(C(=O)OCC(=O)Nc2ccc(S(=O)(=O)N3CCOCC3)cc2)c1C`: the cytotoxicity is 43.3%. On to `CCCc1nc(N2CCCC2)c(C#N)c2c1CCCC2`, for which the cytotoxicity is 87.9% (active).

`CCN(CC)c1ccc(C(=O)Nc2cccc(F)c2)cc1`: the cytotoxicity is 57.4% (active).

Consider `CC1CN(S(=O)(=O)c2cn(C)c(=O)n(C)c2=O)CC(C)O1` (centres undefined), for which the cytotoxicity was 14.8%. For the molecule `CCOc1ccc(C(=O)COC(=O)CC)cc1`, the cytotoxicity was -1.3%.

In the case of `Cc1ccc(N)c(C(O)(C(F)(F)F)C(F)(F)F)c1`, the cytotoxicity is -9.9%. For the molecule `O=C(CN(C1CCCCC1)S(=O)(=O)c1ccc(F)cc1)NC1CC1`, the cytotoxicity was -2.7%. For the molecule `Cn1c(SCC2CCCO2)nnc1-c1ccncc1` (centres undefined), the cytotoxicity is -3.1%. As for `OCCN1CCN(C(c2cccs2)c2ccc3cccnc3c2O)CC1` (centres undefined), the cytotoxicity was 83.8% (active).

`O=C1CC(c2ccccc2)CC2=C1CN(C1CCCCC1)CN2` (centres undefined): the cytotoxicity was 22%.
